According to PubChem BioAssay (Tox21):
Results filed as inconclusive are left out. Active and inactive are the calls of the source. Unless noted, calls come from the whole dose curve; as a rule, active = well fitted curve in the direction sought with a large enough effect in the repeat runs; inconclusive = weak or mixed curves; inactive = no such curve, though single readings can be large; an effect the other way counts as inactive or inconclusive.

Legend:
[1] = qHTS assay for small molecule agonists of the p53 signaling pathway (AID 651631; calls by dose curve; note: nearly all actives have a fitted effect of over 15% in size)
Summary of the method: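 Fluorescence intensity from cleaved LiveBLAzer B/G substrate (2 h, room temperature) served as the signal. Beforehand, HCT-116 reporter cells bearing p53 response elements were treated 16 h at 37 °C with DMSO-dissolved compounds.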

[2] = qHTS assay for small molecules that induce genotoxicity in human embryonic kidney cells expressing luciferase-tagged ATAD5 (AID 651632); note: nearly all actives have a fitted effect of over 15% in size
Summary of the method: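 Quantitative HTS in HEK293T expressing luciferase-tagged ATAD5, whose levels rise upon DNA damage. Exposure ran 16 hr at 37C and 5% CO2, with luminescence read 30 min after Amplite addition at room temperature.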

[3] = qHTS assay for small molecule agonists of the p53 signaling pathway - cell viability (AID 651633; calls by dose curve;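 note: p53RE-bla HCT reporter cells with a stable beta-lactamase p53 reporter; series mostly up to about 83 µM; nearly all actives have a fitted effect of over 30% in size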)
Summary of the method: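 p53RE-bla cells were treated with compound for 16 hours at 37 C. Cytotoxicity was then measured as CellTiter-Glo luminescence after 30 min at room temperature.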

[4] = qHTS assay for small molecules that induce genotoxicity in human embryonic kidney cells expressing luciferase-tagged ATAD5 - cell viability (AID 651634; calls by dose curve; note: nearly all actives have a fitted effect of over 25% in size)
Summary of the method: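 After 15.5 hr incubation with compound at 37C, 5% CO2, HEK293T ATAD5-luciferase cells received CellTiter-Fluor reagent; fluorescence intensity was quantified following 30 min at 37C.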

[5] = qHTS assay for small molecule disruptors of the mitochondrial membrane potential - cell viability (AID 720634; calls by dose curve;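 note: human HepG2 liver cancer cells; series mostly up to about 83 µM; nearly all actives have a fitted effect of over 20% in size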)
Summary of the method: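 ATP-based luminescent viability readout (CellTiter-Glo, 30 min, room temperature) in HepG2 cells multiplexed with the m-MPI membrane potential dye; compound exposure lasted 1 hr at 37 C.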

[6] = qHTS assay to test for compound auto fluorescence at 590 nm (red) in HepG2 cells (AID 720674)
Summary of the method: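 Fluorescence at 590 nm emission following 540 nm excitation was recorded from HepG2 wells one hour after compound transfer, with DMSO-only wells as vehicle and Rose Bengal sodium equivalency as the scale.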

[7] = qHTS assay to test for compound auto fluorescence at 535 nm (green) in HepG2 cells (AID 720675)
[8] = qHTS assay to test for compound auto fluorescence at 460 nm (blue) in HEK293 cells (AID 720678)
Summary of the method: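 HEK293, 2,000 cells/well, 10% dialyzed FBS; attach 4-5 hr 37C; pin compound or DMSO; o/n 37C/5% CO2; fluorescence 405/460 nm; triamterene-equivalent units.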

[9] = qHTS assay to test for compound auto fluorescence at 590 nm (red) in HEK293 cells (AID 720679)
Summary of the method: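 Intensity at 540nm excitation and 590nm emission is reported as Rose Bengal sodium-equivalent autofluorescence. Measurements followed overnight exposure (37C, 5% CO2) of HEK293 cells, 2,000 per well, to 23 nL compound.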

[10] = qHTS assay to test for compound auto fluorescence at 535 nm (green) in HEK293 cells (AID 720680)
[11] = qHTS assay to test for compound auto fluorescence at 460 nm (blue) in HEK293 cell free culture (AID 720681)
Summary of the method: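 Compounds were added to cell-free DMEM with 10% FBS and fluorescence read directly. The blue channel used 405 nm excitation and 460 nm emission, with triamterene as the reference fluorophore.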

[12] = qHTS assay to test for compound auto fluorescence at 535 nm (green) in HEK293 cell free culture (AID 720682)
Summary of the method: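 Intrinsic compound fluorescence is measured in culture medium containing 10% FBS, with excitation at 485 nm and detection at 535 nm, referenced to fluorescein.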

[13] = qHTS assay to test for compound auto fluorescence at 590 nm (red) in HEK293 cell free culture (AID 720683)
Summary of the method: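 Cell-free wells of DMEM with 10% FBS received compound, and intrinsic fluorescence was read at excitation/emission 540/590 nm. Values expressed as equivalence to Rose Bengal sodium.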

[14] = qHTS assay to test for compound auto fluorescence at 590 nm (red) in HepG2 cell free culture (AID 720684)
Summary of the method: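 Rose Bengal sodium served as the reference for red signal. Test compounds were dispensed into serum-containing MEM (10% FBS) without cells, and plates were read at 540/590 nm.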

[15] = qHTS assay to test for compound auto fluorescence at 460 nm (blue) in HepG2 cell free culture (AID 720685)
Summary of the method: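 Cell-free plates of MEM plus 10% FBS received 23 nL compound or DMSO vehicle; blue-channel (405/460 nm) intensity scored against triamterene as reference fluorophore.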

[16] = qHTS assay to test for compound auto fluorescence at 535 nm (green) in HepG2 cell free culture (AID 720686)
[17] = qHTS assay to test for compound auto fluorescence at 460 nm (blue) in HepG2 cells (AID 720687)
Summary of the method: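 HepG2 cells in MEM with 10% FBS, attached overnight at 37 C, were exposed to compound or DMSO for 1 hr at 37 C, 5% CO2. Blue fluorescence was read at 405/460 nm, with triamterene as reference fluorophore.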

[18] = target: Glucocorticoid receptor (Homo sapiens) (UniProt P04150); assay: qHTS assay to identify small molecule agonists of the glucocorticoid receptor (GR) signaling pathway (AID 720691; active = well fitted activation curve with a large enough effect in the signal ratio in the repeat runs, not every such curve was filed as active; the % refers to the signal ratio)
Summary of the method: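 Cells: GR-bla HeLa, endogenous GR with stably integrated GRE-beta-lactamase reporter. Treatment 18 h, 37 C, compounds delivered in DMSO. Detection via LiveBLAzer B/G FRET substrate, 2 h RT, fluorescence intensity.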

[19] = target: Glucocorticoid receptor (Homo sapiens) (UniProt P04150); assay: qHTS assay to identify small molecule antagonists of the glucocorticoid receptor (GR) signaling pathway (AID 720692; active = well fitted inhibition curve with a large enough effect in the signal ratio in the repeat runs, not every such curve was filed as active; the % refers to the signal ratio)
Summary of the method: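 Quantitative HTS in antagonist format: HeLa cells expressing endogenous GR and a stably integrated GRE-bla reporter, stimulated with 5 nM dexamethasone (final) alongside test compounds for 18 h.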

[20] = qHTS assay for small molecule disruptors of the mitochondrial membrane potential (AID 720635)
Summary of the method: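 HepG2 cells exposed to compound 1 hr at 37C, then Mito-MPS dye 30 min. Ratio read of aggregate (540/590 nm) versus monomer (490/535 nm) fluorescence.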

Measured: Potency

Glucocorticoid receptor (Homo sapiens), sequence (P04150 whole entry, looked up): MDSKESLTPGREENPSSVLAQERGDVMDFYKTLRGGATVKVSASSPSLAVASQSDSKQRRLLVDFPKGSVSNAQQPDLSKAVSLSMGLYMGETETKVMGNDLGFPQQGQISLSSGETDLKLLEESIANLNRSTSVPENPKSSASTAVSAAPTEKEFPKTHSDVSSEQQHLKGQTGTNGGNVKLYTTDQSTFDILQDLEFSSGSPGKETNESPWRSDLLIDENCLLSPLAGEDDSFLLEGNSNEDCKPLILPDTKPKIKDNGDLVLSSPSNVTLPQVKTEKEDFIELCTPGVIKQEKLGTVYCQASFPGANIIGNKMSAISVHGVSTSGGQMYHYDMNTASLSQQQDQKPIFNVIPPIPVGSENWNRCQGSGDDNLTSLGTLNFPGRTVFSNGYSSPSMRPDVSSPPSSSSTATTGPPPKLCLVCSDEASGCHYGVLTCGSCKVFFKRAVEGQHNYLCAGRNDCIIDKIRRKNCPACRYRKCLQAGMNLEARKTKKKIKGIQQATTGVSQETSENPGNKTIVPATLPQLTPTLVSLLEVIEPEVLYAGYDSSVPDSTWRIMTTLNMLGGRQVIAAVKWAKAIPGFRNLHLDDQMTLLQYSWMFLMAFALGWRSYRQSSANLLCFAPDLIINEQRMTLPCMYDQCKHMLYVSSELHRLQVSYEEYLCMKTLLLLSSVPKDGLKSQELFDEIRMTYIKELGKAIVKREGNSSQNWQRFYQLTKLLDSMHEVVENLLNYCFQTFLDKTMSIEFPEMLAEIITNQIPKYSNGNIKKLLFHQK

CCOC(=O)NC(C)(C)Cc1ccc(Cl)cc1
not listed: [20]
inactive: all other assays above

S=C=S
not listed: [7]
inactive: all other assays above

C/C(=N\NC(=O)Nc1cc(F)cc(F)c1)c1ncccc1C(=O)O
not listed: [20]
inactive: all other assays above

CCCCCCCC(=O)Cl
not listed: [7]
inactive: all other assays above

Cc1ccc2c(c1)C1CN(C)CCC1N2 (stereo not given)
inactive: all assays above

CCC(C)(C#N)N=NC(C)(C#N)CC (stereo not given)
not listed: [18] | [19] | [20]
inactive: all other assays above

O=C(Cl)C(Cl)Cl
not listed: [19] | [20]
inactive: all other assays above

CC1=C2[C@H]3OC(=O)[C@@H](C)[C@@H]3CC[C@@]2(C)C=CC1=O
not listed: [6]
inactive: all other assays above

O=C(Cl)C(Cl)(Cl)Cl
not listed: [6] | [19]
inactive: all other assays above

C/C=C/CC#N
not listed: [15] | [18] | [19] | [20]
inactive: all other assays above

C=CCc1cc(OC)c2c(c1)OCO2
not listed: [15] | [19] | [20]
inactive: all other assays above

CCCOc1nn(C(=O)NS(=O)(=O)c2ccccc2C(=O)OC)c(=O)n1C
not listed: [20]
inactive: all other assays above

COc1cccc([C@@]2(O)CCCC[C@@H]2CN(C)C)c1
not listed: [20]
inactive: all other assays above

C=CC(=O)OCCN(C)C
not listed: [5] | [7]
inactive: all other assays above

CCOP(=O)(CN(CCO)CCO)OCC
not listed: [6] | [20]
inactive: all other assays above
